Experiment [1] can be described thus: qHTS RealTime-Glo MT Cell Viability Assay in HepG2 cells - 40 hour (AID 1224870). Note: nearly all actives have a fitted effect of over 50% in size. Note: potency is the fitted concentration of half-maximal effect. The gist of the method: (§1)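 HepG2 cells mixed with RealTime-Glo MT reagents (NanoLuc plus cell-permeant prosubstrate) were seeded at 600 cells/well, incubated 5 h at 37 C/5% CO2, then pinned with compounds in DMSO; nonlytic luminescence tracked viability during 40 h treatment.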
The nature of experiment [2]: A CellTox Green Cytotoxicity Assay to monitor cytotoxicity in HEK293 cells - 40 hour (AID 1224871). Note: nearly all actives have a fitted effect of over 45% in size. The essentials:
(§2)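 Dead-cell fluorescence measured kinetically: asymmetric cyanine dye, HEK293, 600 cells/well, 5 h settle, 23 nL cpd/DMSO, 37 C, reads 0–40 h every 8 h.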

Experiment [3] can be described thus: qHTS RealTime-Glo MT Cell Viability Assay in HEK293 cells - 16 hour (AID 1224872). Note: nearly all actives have a fitted effect of over 50% in size. Note: potency is the fitted concentration of half-maximal effect. The gist of the method: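 Homogeneous bioluminescent viability format in HEK293 cells (600 cells/well). Following 5 h at 37 C/5% CO2, 23 nL compound was pintooled; the signal was measured repeatedly during 40 h incubation.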
On the technique in general: Quantitative high-throughput screening tests each substance at several concentrations.

Experiment [4] in a line: qHTS RealTime-Glo MT Cell Viability Assay in HepG2 cells - 8 hour (AID 1224873). Note: nearly all actives have a fitted effect of over 55% in size. Note: potency is the fitted concentration of half-maximal effect. The essentials: as §1
Experiment [5] is described as follows: qHTS RealTime-Glo MT Cell Viability Assay in HEK293 cells - 40 hour (AID 1224874). Note: nearly all actives have a fitted effect of over 50% in size. Note: potency is the fitted concentration of half-maximal effect. Particulars: RealTime-Glo luminescence; max response: stronger effect = lower value. The essentials:
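600 HEK293 cells per well, dispensed already mixed with RealTime-Glo MT reagents. Compound dosing came 5 h later. The same wells were read for luminescence at 0, 8, 16, 24, 32 and 40 h of exposure at 37 C.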

Experiment [6] is described as follows: A CellTox Green Cytotoxicity Assay to monitor cytotoxicity in HEK293 cells - 24 hour (AID 1224875). Note: series mostly up to about 77 µM; nearly all actives have a fitted effect of over 45% in size. The gist of the method: as §2
The nature of experiment [7]: A CellTox Green Cytotoxicity Assay to monitor cytotoxicity in HepG2 cells - 16 hour (AID 1224876). Note: nearly all actives have a fitted effect of over 45% in size. The gist of the method: (§3)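 First, HepG2 cells (600/well) mixed with reagent were plated; second, after 5 h at 37 C they received compounds via pintool; third, fluorescence was measured at 0 h through 40 h at 8 h intervals.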
Experiment [8] in a line: qHTS RealTime-Glo MT Cell Viability Assay in HepG2 cells - 32 hour (AID 1224877). Note: nearly all actives have a fitted effect of over 55% in size. Note: potency is the fitted concentration of half-maximal effect. The essentials: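 Cell number in HepG2 cultures estimated from NanoLuc luminescence generated by metabolic reduction of a prosubstrate by living cells. The homogeneous, nonlytic format allowed repeated reads at 0, 8, 16, 24, 32 and 40 h of compound exposure.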
Experiment [9] in a line: A CellTox Green Cytotoxicity Assay to monitor cytotoxicity in HepG2 cells - 24 hour (AID 1224878). Note: nearly all actives have a fitted effect of over 45% in size. Note: potency is the fitted concentration of half-maximal effect. The gist of the method:
as §3

Experiment [10] can be described thus: A CellTox Green Cytotoxicity Assay to monitor cytotoxicity in HepG2 cells - 40 hour (AID 1224879). Note: nearly all actives have a fitted effect of over 40% in size. Note: potency is the fitted concentration of half-maximal effect. The essentials: as §3

Where “and” joins values, the source holds several entries; their conditions need not be identical. Identical values can stand only once. Results filed as inconclusive are left out. Values without a mark were called inactive. Calls of active or inactive are those of the source. Calls come from the whole dose curve; as a rule, active = well fitted curve in the direction sought with a large enough effect in the repeat runs; inconclusive = weak or mixed curves; inactive = no such curve, though single readings can be large; an effect the other way counts as inactive or inconclusive.
% is set by controls: 0 for no effect and ±100 for the full control effect.

For the compound `CCC(=O)OC/C=C/c1ccccc1`, the Potency entry in experiment [1], in [2], in experiment [3], in experiment [4], in experiment [6] and in experiment [7] was “inactive” throughout. Also, the Potency result in experiment [8], in [9] and in experiment [10] was “inactive” throughout. The max response in experiment [5] was 1.64% and -7.61%.
With `C=CC(=C)CCCC(C)(C)OC(C)=O`, the Potency result in [1], in experiment [2], in experiment [3], in experiment [4], in experiment [6] and in experiment [7] was “inactive” throughout. In addition, the Potency result in experiment [8], in experiment [9] and in experiment [10] was “inactive” each time. Besides, the max response in experiment [5] is -7.82%.
Take `Oc1cc(O)c(Cl)cc1Cl`: the Potency entry in experiment [1], in [2], in [3], in experiment [4], in experiment [6] and in experiment [7] was “inactive” in each case. Further, the Potency entry in experiment [8], in [9] and in [10] was “inactive” throughout. In experiment [5], the max response was 17.2%.
As for `CCCCCCCCCCOS(=O)(=O)O`, the Potency result in experiment [1], in [2], in [3], in experiment [4], in [6] and in [7] was “inactive” in each case. The Potency result in [8], in experiment [9] and in experiment [10] was “inactive” each time. Moreover, the max response in experiment [5] is -3.11%.
As for `CC1=NN(c2ccc(C(=O)O)cc2)C(=O)C1`, the Potency result in [1], in [2], in experiment [3], in experiment [4], in experiment [6] and in [7] was “inactive” each time. The Potency entry in [8], in experiment [9] and in experiment [10] was “inactive” throughout. Also, the max response in experiment [5] was -25.1%.
Consider `O=Cc1c(Cl)cccc1Cl`, for which the Potency entry in experiment [1], in experiment [2], in [3], in [4], in experiment [6] and in experiment [7] was “inactive” in each case. Besides, the Potency entry in experiment [8], in [9] and in [10] was “inactive” each time. Further, the max response in [5] is -15.3%.
In the case of `CCCCOC(=O)CCS`, the Potency result in [1], in [2], in experiment [3], in [4], in [6] and in experiment [7] was “inactive” throughout. Moreover, the Potency result in [8], in [9] and in experiment [10] was “inactive” throughout. Also, the max response in experiment [5] is 5.96%.
As to `C[N+]1(C)CCC(=C(c2ccccc2)c2ccccc2)CC1`, the Potency result in [1], in experiment [2], in experiment [3], in experiment [4], in [6] and in [7] was “inactive” in each case. The Potency entry in experiment [8], in experiment [9] and in [10] was “inactive” in each case. Also, the max response in [5] was 7.64%.
As for `COC(OC)(C(=O)c1ccccc1)c1ccccc1`, the Potency entry in [1], in experiment [2], in experiment [3], in experiment [4], in [6] and in experiment [7] was “inactive” in each case. Moreover, the Potency entry in experiment [8], in [9] and in experiment [10] was “inactive” each time. In experiment [5], the max response is 1.09%.
On to `COCCOC`, for which the Potency result in [1], in [2], in experiment [4], in experiment [6], in experiment [7] and in [8] was “inactive” each time. Further, the Potency entry in experiment [9] and in experiment [10] was “inactive” throughout. Also, the figures for the Potency in experiment [3] and in [5] were 0.932 µM (active) and 0.83 µM (active), respectively.
On to `CO[Si](C)(OC)OC`, for which the Potency result in experiment [1], in [2], in experiment [3], in [4], in experiment [6] and in experiment [7] was “inactive” each time. The Potency result in experiment [8] and in experiment [9] was “inactive” in each case. In addition, the max response in experiment [5] is 2.67%.
With `CC1(C)C(=O)N(Br)C(=O)N1Cl`, the Potency entry in [1], in experiment [2], in [3], in [4], in [6] and in [7] was “inactive” in each case. For the same compound, the Potency result in experiment [8], in experiment [9] and in [10] was “inactive” each time. For the same compound, in [5], the max response is 8.13%.
Regarding `CCCOC(=O)c1ccc(C(=O)OCCC)nc1`, the Potency entry in [1], in experiment [2], in [3], in [4], in [6] and in experiment [7] was “inactive” throughout. The Potency result in experiment [8], in experiment [9] and in experiment [10] was “inactive” in each case. For the same compound, the max response in experiment [5] is 7.22%.
As for `Cc1nc2ccccn2c(=O)c1CCN1CCC(C(=O)c2ccc(F)cc2)CC1`, the Potency entry in experiment [1], in experiment [2], in experiment [4], in experiment [6], in experiment [7] and in experiment [8] was “inactive” throughout. Moreover, the Potency result in experiment [9] and in experiment [10] was “inactive” in each case. Besides, the Potency is 4.77 µM (active) in experiment [3] and 8.49 µM (active) in experiment [5].
On to `Cc1ccc(S)cc1`, for which the Potency entry in experiment [1], in [2], in experiment [3], in experiment [4], in experiment [6] and in [7] was “inactive” in each case. Also, the Potency entry in experiment [8] is “inactive”. Also, the max response in experiment [5] is 4.48%. In addition, the Potency in experiment [9] and in experiment [10] was 17.4 µM (active) in each case.
As for `COc1ccc(CCC(=O)c2c(O)cc(O[C@@H]3O[C@H](CO)[C@@H](O)[C@H](O)[C@H]3O[C@@H]3O[C@@H](C)[C@H](O)[C@@H](O)[C@H]3O)cc2O)cc1O`, the Potency result in [1], in experiment [2], in [3], in [4], in experiment [6] and in experiment [7] was “inactive” each time. Besides, the Potency entry in [8], in experiment [9] and in experiment [10] was “inactive” each time. For the same compound, the max response in [5] is 12.3%.
As to `CC[C@H](NC(=O)c1cc(F)ccc1NS(=O)(=O)c1cccc2cccnc12)c1ccccc1`, the Potency in experiment [1] was 52 µM (active); in experiment [4] it was 41.3 µM (active); in [8], 52 µM (active). Besides, the Potency result in experiment [2], in experiment [3], in experiment [6], in experiment [7] and in experiment [9] was “inactive” throughout. The max response in experiment [5] was -13%.
For the compound `COc1cc2[nH]c(=O)[nH]c(=O)c2cc1OC`, the Potency result in [1], in experiment [2], in [3], in experiment [4], in experiment [6] and in [7] was “inactive” each time. Also, the Potency entry in experiment [8], in experiment [9] and in [10] was “inactive” each time. In addition, the max response in [5] is 1.95%.
For `CN(C(=O)C(Cl)Cl)c1ccc(OC(=O)c2ccco2)cc1`, the Potency entry in experiment [1], in [2], in experiment [3], in experiment [4], in [6] and in experiment [7] was “inactive” in each case. Besides, the Potency result in experiment [8], in [9] and in [10] was “inactive” in each case. Also, the max response in [5] is -3.14%.
In the case of `CCn1cc(C(=O)O)c(=O)c2cc(F)c(N3CCNCC3)nc21`, the Potency entry in experiment [1], in [2], in [3], in experiment [4], in experiment [6] and in experiment [7] was “inactive” in each case. Besides, the Potency entry in [8] and in [10] was “inactive” in each case. The max response in [5] is 10.3%.

Source of the values: PubChem BioAssay (Tox21).
